SIRT5 inh: sirtuin-5 (human) deacylase inhibition | Purified SirT5, succinyl-peptide AMC, trypsin-coupled fluorescence | hit rate 1.1% among 330,000 | Q9NXA8 | AID 652115 | inhibition, % at 15 µM; in the data active = inhibition above about 15%
Casp6 inh: blocks human caspase-6 cleavage activity; P55212; purified caspase-6, Z-VEID-R110 cleavage fluorescence; inhibition, % at 12.5 µM; hit rate 0.53% among 350,000;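 active = mean inhibition across replicates at least about 35%, with every replicate also reaching that limit, limit read from the data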
FGF22 binding: binders of recombinant human FGF22 by thermal shift; Q9HCT0; SYPRO orange fluorescence; percent of sucrose octasulfate shift, DMSO zero; activity (Tm shift, normalised), % at 9.99 µM; hit rate 1.5% among 340,000; AID 651658;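 active = mean Tm shift, scaled 0 neutral to 100 positive control, at about 1.3% or above, every replicate too, limit read from the data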
ERAP1 inh: blocks human ERAP1 aminopeptidase activity; hit rate 0.15% among 340,000; recombinant ERAP1, Leu-AMC fluorescence, 60 min; inhibition, % at 10.7 µM; AID 652197;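 active = mean replicate inhibition of at least 30%, or all replicates individually reaching that 30% level; inactive = mean below 30% and not every replicate reaching it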
Hits are given with their value; . = inactive; / = no result shown. A selection: hits, their analogues and other compounds. The true share with any hit is near 3.1%.

SMILES	SIRT5 inh	Casp6 inh	FGF22 binding	ERAP1 inh
OC[C@H]1[C@H](c2ccc(-c3ccccc3)cc2)[C@H]2CN(Cc3ccccn3)CCCCN21	.	.	.	.
O=C(O)c1ccccc1C(=O)NNc1ccc(Cl)cc1Cl	.	.	43.8	.
C[C@@H]1CN([C@H](C)CO)C(=O)c2cc(NS(=O)(=O)c3cn(C)cn3)ccc2O[C@@H](C)CCCCO[C@@H]1CN(C)C(=O)CCCN(C)C	.	36	.	.
CC1CCCC(NC(=O)C2N(CCCN3CCCC3)C(=O)C3C(C(=O)Nc4ccc(Cl)cc4)C4C=CC32O4)C1C (stereo not given)	.	.	.	.
O=C(CSCc1ccccc1)NCCCN1CCOCC1	.	.	44	.
O=C(NCCCCNC(=O)c1ccccn1)c1ccccn1	.	.	43	.
COc1cc(NCc2ccccc2)c2ncn(C(C)C)c2c1	.	.	.	.
Cc1cccc(NC(=O)COn2nnc3ccc(S(C)(=O)=O)cc32)c1	.	.	43.0	.
O=C(CNC(=O)c1ccc(Cl)cc1)OC1CCOC1=O (stereo not given)	.	.	43.2	.
CC(C)CN1CCC(CN2CCNC(=O)C2=O)CC1	.	35.9	.	.
CC(C)NC(=O)N(C)C[C@H]1Oc2ccc(NC(=O)c3ccncc3)cc2CC(=O)N([C@@H](C)CO)C[C@@H]1C	.	.	.	.
COc1ccc(NC(=O)Nc2cccc3c2O[C@H](CN(C)S(=O)(=O)c2ccc(F)cc2)[C@H](C)CN([C@@H](C)CO)C3=O)cc1	/	/	.	/
COCC(=O)Nc1ccc2c(c1)C(=O)N(C)C[C@@H](OC)[C@H](C)CN(Cc1ccccn1)[C@H](C)CO2	23	/	.	.
Cc1ccc(NC(=O)CNCC2CCCCC2)cc1S(=O)(=O)N(C)C	.	.	.	/
C/C=C/c1ccc([C@H]2[C@@H](CO)N(C(=O)Cc3cccnc3)[C@H]2CNC(C)=O)cc1	.	/	.	/
C[C@H]1CN([C@@H](C)CO)C(=O)c2cc(-c3ccccc3F)cnc2O[C@@H]1CN(C)C(=O)CN(C)C	.	.	.	.
O=C(C[C@H]1C=C[C@H](NC(=O)C2CC2)[C@@H](CO)O1)NCc1ccccc1Cl	.	.	.	.
Cc1cccc(-c2ccc([C@H]3[C@H](CO)N4CCCCN(S(=O)(=O)c5cccc(C)c5)C[C@@H]34)cc2)c1	19	.	.	.
CCOCCOC(=O)C(C)Oc1ccc(Oc2ncc(Cl)cc2Cl)cc1 (stereo not given)	/	.	.	.
COc1ccc(CN(C)C[C@H]2Oc3ccc(NS(=O)(=O)c4ccccc4)cc3C(=O)N([C@H](C)CO)C[C@H]2C)cc1	.	.	.	.
Cc1cc(-n2nnc3ccccc32)nc2ccccc12	.	54.6	/	.
Cc1ccc(-c2ccc(C3[C@@H]4CN(S(=O)(=O)c5cccc(C)c5)C[C@H]3N4)cc2)cc1 (stereo not given in full)	28	/	/	/
COC(=O)CNC(c1ccccc1)c1cc(Cl)ccc1NC(=O)c1cccc(Cl)c1 (stereo not given)	.	.	.	.
CCOC(=O)c1sc(NC(C)=O)cc1C	.	.	.	.
N=c1c(C(=O)NCc2ccco2)cc2c(=O)n3ccccc3nc2n1C1CCCC1	.	99.2	.	.
SMILES	SIRT5 inh	Casp6 inh	FGF22 binding	ERAP1 inh
COc1ccccc1NS(=O)(=O)c1cccc(C(=O)NCC(c2ccccc2OC)N2CCCC2)c1 (stereo not given)	15	.	.	.
Cc1ccccc1CSCC(=O)NCCSc1ccccn1	.	.	44	.
Cn1nc(C(C)(C)C)c([N+](=O)[O-])c1C(=O)N1CCOCC1	.	.	.	.
CCCNC(=O)C[C@@H]1C[C@H]2c3cc(NC(=O)C4CCOCC4)ccc3O[C@H]2[C@@H](CO)O1	.	.	.	.
O=C(c1ccccc1F)N1C[C@H]2[C@@H](c3ccccc31)[C@@H](CO)N2CC1CCCCC1	27	.	.	.
C[C@@H]1CN([C@@H](C)CO)C(=O)c2cc(-c3ccc(F)cc3)cnc2O[C@@H]1CN(C)CC1CCCC1	.	.	.	.
NC(=O)N/N=C/c1ccccc1OC(=O)c1ccccc1Br	.	.	42.9	.
COc1ccc(/C=N/NC(=O)c2c(C)nnn2-c2nonc2N)cc1OC	.	.	43.3	.
CO[C@@H]1CN(C)C(=O)c2ccc(NC(=O)c3cc(C)on3)cc2OC[C@@H](C)N(CC2CC2)C[C@@H]1C	.	.	.	.
O=C(C[C@@H]1C=C[C@H](NC(=O)C2CCOCC2)[C@H](CO)O1)NCC1CCCCC1	.	.	.	.
C[C@H](CO)N1C[C@H](C)[C@H](CN(C)C(=O)C2CC2)Oc2ncc(-c3ccccc3F)cc2C1=O	.	.	.	.
COc1ccc(S(=O)(=O)N2CCOC23CCN(S(=O)(=O)c2ccc(C)cc2)CC3)cc1	.	52	.	.
Cc1ccccc1C(=O)N1CCC(C(=O)OCC(=O)Nc2cccc([N+](=O)[O-])c2C)CC1	.	.	.	.
CCN(CC)S(=O)(=O)c1ccc(N2CCOCC2)c(NC(=O)c2cccc3c(=O)c(C)c(-c4ccccc4)oc23)c1	.	.	.	/
CNC[C@@H]1Oc2cc(C#CC(C)(C)O)ccc2S(=O)(=O)N([C@@H](C)CO)C[C@H]1C	.	.	.	.
CO[C@@H]1CC[C@@H]2CCN(C)C(=O)[C@@H](C)[C@H](OC)CN(C)C(=O)c3cc(C#N)ccc3OC[C@@H]1O2	19	.	.	.
C=CCOc1cccn2c(N(C=O)Cc3ccccc3)c(CC)nc12	/	37	.	.
CC(C)CN1C(=O)C(NC(=O)C2CC2)(C(F)(F)F)C2=C1CC(C)(C)CC2=O (stereo not given)	35.5	.	.	.
CCN(CC)S(=O)(=O)c1cccc(-c2nnc(SCC(=O)NC)n2N)c1	.	.	43.8	.
CC(C)NC(=O)N[C@@H]1C=C[C@H](CC(=O)O)O[C@@H]1CO	.	.	.	.
O=C1C(Cl)=C(NCc2ccco2)C(=O)c2ccccc21	.	98.9	.	.
CCC(=O)c1c[nH]c(C(=O)N2CCOCC2)c1	.	.	.	.
CN(C)S(=O)(=O)n1cnc([C@H]2c3c(ncn3Cc3ccccc3)C[C@H]3COC(=O)[C@@H]32)c1	/	.	.	.
COc1ccc2ccccc2c1/C=N/NC(=O)c1nnn(-c2nonc2N)c1CN(C)C	.	.	.	.
CCC(=O)Nc1ccc2c(c1)C(=O)N(C)C[C@H](OC)[C@@H](C)CN(CC1CCCCC1)[C@H](C)CO2	18	/	.	.
Cc1cc(NC(=O)CN2C(=O)/C(=C/c3ccccc3F)SC2=S)no1	.	.	.	.
O=C(C[C@@H]1C[C@H]2c3cc(NC(=O)Nc4ccccc4F)ccc3O[C@H]2[C@H](CO)O1)NC1CCCCC1	.	.	.	.

Bioassay records: PubChem BioAssay, Broad Institute
